{
  "source": "the supplement of paper PMC11732987",
  "about": "“Enantioselective OTUD7B fragment discovery through chemoproteomics screening and high-throughput optimisation” (Communications Chemistry, 2025)",
  "assay_in_all_cases": "log2 ratio of Biotin-Ahx-Ub-VS probe labelling (fragment/DMSO); higher = less target engagement (more negative = stronger competition), active = hit call of the paper (q ≤ 0.05, log2 ratio ≤ -1)",
  "conditions_in_all_cases": "compound concentration: 200 uM; treatment time: 3 h",
  "key": {"[1]": {"target": "T1, USP19 (UniProt O94966)", "T1 sequence (whole entry)": "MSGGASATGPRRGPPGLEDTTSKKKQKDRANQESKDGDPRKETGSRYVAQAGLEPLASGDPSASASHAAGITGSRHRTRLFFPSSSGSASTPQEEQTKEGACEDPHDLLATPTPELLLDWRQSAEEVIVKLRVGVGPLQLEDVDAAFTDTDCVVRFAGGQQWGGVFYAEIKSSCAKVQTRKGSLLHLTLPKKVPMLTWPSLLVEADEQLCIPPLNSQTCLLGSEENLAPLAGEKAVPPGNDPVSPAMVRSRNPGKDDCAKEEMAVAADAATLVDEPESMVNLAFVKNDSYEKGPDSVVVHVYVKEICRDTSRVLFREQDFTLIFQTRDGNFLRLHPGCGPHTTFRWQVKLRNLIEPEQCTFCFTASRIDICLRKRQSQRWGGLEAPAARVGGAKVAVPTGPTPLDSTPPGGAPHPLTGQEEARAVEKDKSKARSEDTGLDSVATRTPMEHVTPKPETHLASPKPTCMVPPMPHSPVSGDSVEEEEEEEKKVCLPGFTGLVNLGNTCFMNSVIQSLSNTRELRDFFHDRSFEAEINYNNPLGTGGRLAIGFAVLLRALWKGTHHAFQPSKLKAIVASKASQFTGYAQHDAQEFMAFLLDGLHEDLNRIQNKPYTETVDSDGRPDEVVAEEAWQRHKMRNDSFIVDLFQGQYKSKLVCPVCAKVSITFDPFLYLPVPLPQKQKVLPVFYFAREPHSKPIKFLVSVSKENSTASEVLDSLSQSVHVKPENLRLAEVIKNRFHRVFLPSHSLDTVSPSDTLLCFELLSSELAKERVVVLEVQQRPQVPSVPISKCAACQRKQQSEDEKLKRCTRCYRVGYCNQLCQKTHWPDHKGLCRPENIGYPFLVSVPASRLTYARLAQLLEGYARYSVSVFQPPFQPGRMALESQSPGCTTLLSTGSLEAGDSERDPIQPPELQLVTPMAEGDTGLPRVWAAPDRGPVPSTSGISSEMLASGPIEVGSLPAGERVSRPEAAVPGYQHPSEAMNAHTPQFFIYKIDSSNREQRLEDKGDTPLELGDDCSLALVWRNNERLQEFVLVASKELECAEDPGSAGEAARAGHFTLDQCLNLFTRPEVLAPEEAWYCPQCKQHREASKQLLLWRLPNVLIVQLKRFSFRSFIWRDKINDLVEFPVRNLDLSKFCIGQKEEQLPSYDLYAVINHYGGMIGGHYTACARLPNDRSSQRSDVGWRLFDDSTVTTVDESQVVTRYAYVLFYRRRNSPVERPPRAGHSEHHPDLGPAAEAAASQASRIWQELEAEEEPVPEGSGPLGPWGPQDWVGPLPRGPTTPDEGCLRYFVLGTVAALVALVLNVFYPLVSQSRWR", "method_in_brief": "(§1)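 The table lists average log2 ratios of fragment over vehicle, from an unpaired t-test on global-median-normalised Spectronaut label-free quantities. Proteins with ≥2 unique peptides were used. Samples were HEK293T lysate (495 µg) treated in triplicate with fragment at 200 µM or vehicle for 3 h, then with Biotin-Ahx-Ub-VS (0.5 µM final) for 1 h, with labelled DUBs NeutrAvidin-enriched and run by diaPASEF LC-MS/MS.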"}, "[2]": {"target": "T2, USP22 (UniProt Q9UPT9)", "T2 sequence (whole entry)": "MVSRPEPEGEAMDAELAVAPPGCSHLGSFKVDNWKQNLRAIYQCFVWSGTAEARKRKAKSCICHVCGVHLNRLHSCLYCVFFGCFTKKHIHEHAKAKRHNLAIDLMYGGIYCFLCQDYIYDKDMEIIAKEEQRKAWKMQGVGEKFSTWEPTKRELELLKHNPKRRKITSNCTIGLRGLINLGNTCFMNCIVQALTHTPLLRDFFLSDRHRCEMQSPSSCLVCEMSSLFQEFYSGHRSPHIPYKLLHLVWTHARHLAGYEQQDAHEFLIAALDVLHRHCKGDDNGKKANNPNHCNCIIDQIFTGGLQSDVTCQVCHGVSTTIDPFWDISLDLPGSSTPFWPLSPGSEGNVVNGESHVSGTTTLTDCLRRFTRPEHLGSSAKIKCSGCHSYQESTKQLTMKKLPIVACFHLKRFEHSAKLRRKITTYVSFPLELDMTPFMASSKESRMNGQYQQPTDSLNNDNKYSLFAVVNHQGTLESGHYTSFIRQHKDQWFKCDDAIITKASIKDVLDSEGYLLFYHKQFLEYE", "method_in_brief": "as §1"}, "[3]": {"target": "USP24 (UniProt Q9UPU5)", "sequence (Q9UPU5 whole entry)": "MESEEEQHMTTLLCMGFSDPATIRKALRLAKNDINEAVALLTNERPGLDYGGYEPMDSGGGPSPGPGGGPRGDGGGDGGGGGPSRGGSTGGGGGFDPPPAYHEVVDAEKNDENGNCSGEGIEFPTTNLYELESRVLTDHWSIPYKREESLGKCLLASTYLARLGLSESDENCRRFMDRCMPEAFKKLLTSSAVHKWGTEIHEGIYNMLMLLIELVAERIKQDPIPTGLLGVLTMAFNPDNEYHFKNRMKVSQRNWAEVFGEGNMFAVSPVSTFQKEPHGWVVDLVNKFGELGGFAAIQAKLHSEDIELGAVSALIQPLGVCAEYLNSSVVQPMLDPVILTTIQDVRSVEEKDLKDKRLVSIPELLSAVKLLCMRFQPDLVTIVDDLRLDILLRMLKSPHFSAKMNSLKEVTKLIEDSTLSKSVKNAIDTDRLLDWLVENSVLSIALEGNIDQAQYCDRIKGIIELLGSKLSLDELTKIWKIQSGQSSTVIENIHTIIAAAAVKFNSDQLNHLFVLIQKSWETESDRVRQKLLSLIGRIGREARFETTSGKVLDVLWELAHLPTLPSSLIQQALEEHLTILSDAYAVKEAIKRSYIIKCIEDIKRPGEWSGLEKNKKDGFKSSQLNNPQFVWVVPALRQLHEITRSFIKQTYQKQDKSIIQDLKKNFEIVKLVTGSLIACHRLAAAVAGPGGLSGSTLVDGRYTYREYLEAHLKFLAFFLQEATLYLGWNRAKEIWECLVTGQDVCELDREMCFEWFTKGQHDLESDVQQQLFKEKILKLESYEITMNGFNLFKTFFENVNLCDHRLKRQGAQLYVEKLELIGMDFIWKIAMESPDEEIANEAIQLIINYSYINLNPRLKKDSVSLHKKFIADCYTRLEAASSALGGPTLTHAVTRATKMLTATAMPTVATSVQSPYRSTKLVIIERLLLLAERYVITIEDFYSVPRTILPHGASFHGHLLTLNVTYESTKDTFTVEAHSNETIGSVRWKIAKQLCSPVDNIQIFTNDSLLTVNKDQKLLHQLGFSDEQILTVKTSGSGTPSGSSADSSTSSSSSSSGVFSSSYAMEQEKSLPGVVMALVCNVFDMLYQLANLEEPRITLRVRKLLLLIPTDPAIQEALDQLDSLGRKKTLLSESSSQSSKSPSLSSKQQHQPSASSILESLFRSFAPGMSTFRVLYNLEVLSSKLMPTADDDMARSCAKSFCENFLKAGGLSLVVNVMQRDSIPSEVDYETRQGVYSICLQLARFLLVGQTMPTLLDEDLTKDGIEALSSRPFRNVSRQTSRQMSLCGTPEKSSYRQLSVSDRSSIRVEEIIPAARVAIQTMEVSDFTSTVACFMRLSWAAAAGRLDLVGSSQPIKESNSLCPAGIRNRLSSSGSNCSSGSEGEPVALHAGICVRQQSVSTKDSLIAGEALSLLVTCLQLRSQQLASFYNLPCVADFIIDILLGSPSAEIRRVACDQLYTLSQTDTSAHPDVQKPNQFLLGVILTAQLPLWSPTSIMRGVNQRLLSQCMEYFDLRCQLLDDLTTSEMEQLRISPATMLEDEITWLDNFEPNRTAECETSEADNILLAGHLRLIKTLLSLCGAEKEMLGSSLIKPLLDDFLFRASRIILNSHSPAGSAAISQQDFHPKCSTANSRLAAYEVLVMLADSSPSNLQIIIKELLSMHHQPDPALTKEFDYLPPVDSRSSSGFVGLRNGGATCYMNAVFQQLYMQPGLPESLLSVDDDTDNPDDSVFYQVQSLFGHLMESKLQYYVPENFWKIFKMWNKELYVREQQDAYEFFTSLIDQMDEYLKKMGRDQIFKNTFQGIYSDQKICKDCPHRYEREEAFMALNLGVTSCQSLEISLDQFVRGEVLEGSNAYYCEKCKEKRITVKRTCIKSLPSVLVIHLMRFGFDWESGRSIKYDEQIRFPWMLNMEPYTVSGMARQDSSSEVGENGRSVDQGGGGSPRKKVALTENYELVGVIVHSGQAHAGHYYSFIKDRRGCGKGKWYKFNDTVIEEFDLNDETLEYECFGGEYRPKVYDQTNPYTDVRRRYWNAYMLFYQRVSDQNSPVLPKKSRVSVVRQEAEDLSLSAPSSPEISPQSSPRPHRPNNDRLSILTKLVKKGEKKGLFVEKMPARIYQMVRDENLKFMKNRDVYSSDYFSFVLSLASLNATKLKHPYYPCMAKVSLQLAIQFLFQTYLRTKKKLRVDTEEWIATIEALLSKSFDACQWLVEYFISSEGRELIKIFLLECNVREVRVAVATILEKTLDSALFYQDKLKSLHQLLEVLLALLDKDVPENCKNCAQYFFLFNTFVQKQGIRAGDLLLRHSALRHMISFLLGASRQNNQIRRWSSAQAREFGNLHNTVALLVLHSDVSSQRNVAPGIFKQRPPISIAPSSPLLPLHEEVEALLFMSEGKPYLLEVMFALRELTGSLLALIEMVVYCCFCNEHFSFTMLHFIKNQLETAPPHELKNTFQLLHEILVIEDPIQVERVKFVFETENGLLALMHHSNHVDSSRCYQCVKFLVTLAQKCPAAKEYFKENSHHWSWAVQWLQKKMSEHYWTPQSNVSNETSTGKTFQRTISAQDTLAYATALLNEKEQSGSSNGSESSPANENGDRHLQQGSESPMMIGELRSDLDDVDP", "method_in_brief": "as §1"}, "[4]": {"target": "T3, USP25 (UniProt Q9UHP3)", "T3 sequence (whole entry)": "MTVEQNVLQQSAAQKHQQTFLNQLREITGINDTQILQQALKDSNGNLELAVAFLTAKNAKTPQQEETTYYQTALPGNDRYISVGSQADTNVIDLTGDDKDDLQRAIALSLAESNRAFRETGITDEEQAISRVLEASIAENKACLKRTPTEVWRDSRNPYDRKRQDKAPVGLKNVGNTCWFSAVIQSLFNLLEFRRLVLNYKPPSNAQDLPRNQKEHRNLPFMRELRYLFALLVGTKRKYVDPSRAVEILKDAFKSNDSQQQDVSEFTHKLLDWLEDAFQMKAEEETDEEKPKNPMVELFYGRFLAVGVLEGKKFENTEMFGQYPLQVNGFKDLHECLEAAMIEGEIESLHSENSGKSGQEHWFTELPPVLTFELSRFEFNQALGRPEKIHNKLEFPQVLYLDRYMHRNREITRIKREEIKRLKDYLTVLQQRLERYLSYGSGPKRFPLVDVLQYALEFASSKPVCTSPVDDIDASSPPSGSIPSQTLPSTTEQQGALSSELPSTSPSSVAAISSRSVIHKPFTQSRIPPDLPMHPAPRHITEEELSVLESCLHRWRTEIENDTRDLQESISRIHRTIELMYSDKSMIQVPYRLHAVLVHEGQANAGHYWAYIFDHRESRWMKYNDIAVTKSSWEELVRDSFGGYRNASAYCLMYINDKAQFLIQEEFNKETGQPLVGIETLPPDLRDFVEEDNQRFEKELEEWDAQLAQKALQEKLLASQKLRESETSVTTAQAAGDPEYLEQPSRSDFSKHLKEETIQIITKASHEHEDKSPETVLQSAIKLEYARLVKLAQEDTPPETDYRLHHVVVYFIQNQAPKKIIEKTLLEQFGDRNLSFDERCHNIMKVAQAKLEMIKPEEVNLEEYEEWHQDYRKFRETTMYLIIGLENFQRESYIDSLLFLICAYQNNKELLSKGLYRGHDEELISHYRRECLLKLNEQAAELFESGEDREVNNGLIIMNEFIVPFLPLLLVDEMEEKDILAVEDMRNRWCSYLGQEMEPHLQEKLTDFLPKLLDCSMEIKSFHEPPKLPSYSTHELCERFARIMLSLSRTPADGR", "method_in_brief": "as §1"}, "[5]": {"target": "T4, USP28 (UniProt Q96RU2)", "T4 sequence (whole entry)": "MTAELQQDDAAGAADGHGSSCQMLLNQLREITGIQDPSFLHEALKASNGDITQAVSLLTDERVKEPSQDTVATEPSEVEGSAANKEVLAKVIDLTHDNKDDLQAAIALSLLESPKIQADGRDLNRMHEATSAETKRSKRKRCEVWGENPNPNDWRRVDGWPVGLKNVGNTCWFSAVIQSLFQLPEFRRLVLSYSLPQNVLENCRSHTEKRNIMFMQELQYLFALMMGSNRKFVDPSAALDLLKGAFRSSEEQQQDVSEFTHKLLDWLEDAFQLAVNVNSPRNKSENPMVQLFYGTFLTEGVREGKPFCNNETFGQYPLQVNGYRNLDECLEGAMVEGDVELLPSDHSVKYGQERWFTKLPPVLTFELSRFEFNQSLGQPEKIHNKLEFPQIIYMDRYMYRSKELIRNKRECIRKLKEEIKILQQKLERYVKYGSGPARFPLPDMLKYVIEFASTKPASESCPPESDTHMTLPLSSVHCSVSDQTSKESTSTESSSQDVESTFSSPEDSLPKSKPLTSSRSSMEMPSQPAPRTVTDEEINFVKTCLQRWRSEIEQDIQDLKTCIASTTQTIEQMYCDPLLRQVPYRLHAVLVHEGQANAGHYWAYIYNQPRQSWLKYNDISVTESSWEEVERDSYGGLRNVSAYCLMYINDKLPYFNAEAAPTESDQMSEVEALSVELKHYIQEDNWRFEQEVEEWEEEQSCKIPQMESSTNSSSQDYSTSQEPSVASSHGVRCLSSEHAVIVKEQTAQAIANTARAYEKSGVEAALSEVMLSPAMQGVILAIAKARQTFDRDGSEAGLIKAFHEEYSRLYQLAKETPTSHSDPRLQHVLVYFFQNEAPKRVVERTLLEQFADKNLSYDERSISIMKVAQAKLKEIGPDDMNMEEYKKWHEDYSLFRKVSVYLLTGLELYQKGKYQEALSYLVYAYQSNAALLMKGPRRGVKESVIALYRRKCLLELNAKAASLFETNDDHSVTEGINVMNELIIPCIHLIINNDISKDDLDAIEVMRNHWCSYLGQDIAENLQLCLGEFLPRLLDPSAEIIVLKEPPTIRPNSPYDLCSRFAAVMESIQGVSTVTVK", "method_in_brief": "as §1"}},
  "note": "Unmarked numbers belong to inactive results.",
  "data": [
    {"smiles": "CS(=O)(=O)c1ccc(NC(=O)CCl)cc1", "values": [
      {"measurement": "log2 ratio of Biotin-Ahx-Ub-VS probe labelling", "setting": "[1]", "result": -0.223},
      {"measurement": "log2 ratio of Biotin-Ahx-Ub-VS probe labelling", "setting": "[2]", "result": 0.107},
      {"measurement": "log2 ratio of Biotin-Ahx-Ub-VS probe labelling", "setting": "[3]", "result": -0.247},
      {"measurement": "log2 ratio of Biotin-Ahx-Ub-VS probe labelling", "setting": "[4]", "result": "-1.74 (active)"},
      {"measurement": "log2 ratio of Biotin-Ahx-Ub-VS probe labelling", "setting": "[5]", "result": "-1.38 (active)"}
    ]}
  ]
}
